Assay outcomes as filed in PubChem BioAssay.
Rows were chosen to be rich in hits. Some 1.8% of all compounds tested hit in one or more screens of this group.
PME-1 inh: blocks human protein phosphatase methylesterase 1. recombinant PME-1, FP-Rh probe fluorescence polarization. inhibition, % at 5.9 µM. 0.53% of 320,000 active. AID 2130;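 active = inhibition above the campaign mean of all compounds plus 3 SD, cut at about 26% in these data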;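 note: competitive labeling of PME-1 active site by serine hydrolase directed probe; 0% = PME-1 with DMSO and 100% = wells lacking PME-1 enzyme; inhibitors block probe labeling so polarization falls and inhibition rises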
LYPLA2 counter: counter-screen for PME1 inhibitors: inhibitors of human LYPLA2 | recombinant LYPLA2, FP-Rh probe fluorescence polarization | AID 2177 | O95372 | inhibition, % at 5.9 µM | 0.38% of 320,000 active;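 active = inhibition above the screen-wide mean plus 3 SD, limit set per campaign, cut at about 26% in these data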;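 note: 0% = LYPLA2 with DMSO and 100% = wells lacking LYPLA2 enzyme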
Target sequence (O95372 whole entry, looked up): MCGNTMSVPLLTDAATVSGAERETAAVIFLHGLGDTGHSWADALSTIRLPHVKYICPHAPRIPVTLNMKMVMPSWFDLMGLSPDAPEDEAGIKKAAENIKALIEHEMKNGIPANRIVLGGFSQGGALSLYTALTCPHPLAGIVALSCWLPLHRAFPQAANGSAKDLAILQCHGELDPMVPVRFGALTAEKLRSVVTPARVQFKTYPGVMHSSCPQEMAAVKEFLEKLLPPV
PAD4 FP inh: blocks human protein arginine deiminase 4 | AID 485272 | inhibition, % at 6.36 µM | recombinant PAD4, RCA probe fluorescence polarization | Q9UM07 | 0.41% of 330,000 active;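 active = percent inhibition above a cutoff equal to the mean of all tested compounds plus 3 SD, cut at about 15% in these data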;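 note: 0% = PAD4 with RCA probe and DMSO and 100% = probe without PAD4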
LYPLA1 counter: LYPLA1 (human) inhibition in PME1 counter-screen; O75608; 0.16% of 320,000 active; inhibition, % at 5.9 µM; recombinant LYPLA1, FP-Rh probe fluorescence polarization;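 active = inhibition above the mean of all tested compounds plus 3 SD, set per campaign, cut at about 14% in these data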;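 note: inhibitors block serine hydrolase probe labeling of LYPLA1 so polarization falls; 0% = enzyme with DMSO and 100% = wells lacking LYPLA1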
Fam108B counter: counter-screen for RBBP9 inhibitors: inhibitors of mouse Fam108B; recombinant Fam108B, FP-Rh probe fluorescence polarization; inhibition, % at 9.51 µM; 0.33% of 300,000 active; AID 1947;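 active = inhibition above the screen mean inhibition plus 3 SD, computed separately per campaign, cut at about 18% in these data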;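 note: inhibitors lower polarization as less probe binds the enzyme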
GSTO1 inh: blocks human GSTO1 in RBBP9 counter-screen; inhibition, % at 5.96 µM; 1.1% of 300,000 active; AID 1974; recombinant GSTO1, activity-based probe fluorescence polarization;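 active = inhibition above the campaign mean inhibition plus 3 SD, cut at about 35% in these data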;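 note: 0% = GSTO1-1 with DMSO and 100% = wells lacking GSTO1-1 enzyme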
Target sequence (P78417 whole entry, looked up): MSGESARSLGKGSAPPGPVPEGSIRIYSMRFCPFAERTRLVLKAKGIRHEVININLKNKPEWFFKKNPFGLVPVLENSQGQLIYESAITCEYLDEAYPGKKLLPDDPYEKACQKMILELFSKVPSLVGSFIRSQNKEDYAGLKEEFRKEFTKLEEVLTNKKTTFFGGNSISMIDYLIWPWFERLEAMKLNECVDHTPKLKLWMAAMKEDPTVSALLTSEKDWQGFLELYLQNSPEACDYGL
GSTO1 confirm: GSTO1 (human) inhibition, confirmation | shares compounds with GSTO1 inh | recombinant GSTO1, probe fluorescence polarization | inhibition, % at 5.96 µM | 54% of 2,400 active;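 active = inhibition above the primary screen's cutoff, its mean inhibition plus 3 SD, cut at about 35% in these data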;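 note: loss of polarization as inhibitors block binding of rhodamine sulfonate ester activity probe; 0% = GSTO1 with DMSO and 100% = wells lacking GSTO1 enzyme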
* = called active by the depositor; . = no result given.

SMILES	PME-1 inh	LYPLA2 counter	PAD4 FP inh	LYPLA1 counter	Fam108B counter	GSTO1 inh	GSTO1 confirm
COc1cc(NCCCCCCCN)c2ncccc2c1	-3.2	0.7	26.8*	0.3	-3.1	45.5*	59.8*
O=C(CC(C(=O)NCc1ccccc1)c1nc2ccccc2c(=O)[nH]1)NCc1ccccc1 (centres undefined)	1.6	-4.0	-3.5	2.7	7.5	-9.3	.
ClC(Cl)(Cl)c1nc2ccccc2n2nncc12	-3.3	6.3	3.6	1.8	2.3	64.4*	51.7*
O=C(COC(=O)Cc1c[nH]c2ccccc12)NC1CCS(=O)(=O)C1 (centres undefined)	7.8	-3.5	1.4	1.2	0.7	1.6	.
COc1ccccc1C(=O)NCCC(=O)NCC(c1ccccc1)N(C)C (centres undefined)	-7.8	-3.3	-3.3	0.9	-1.6	10.9	.
COc1cc(CC(=O)N2CCN(C(=O)C3CCCO3)CC2)cc(OC)c1OC (centres undefined)	.	.	-0.5	.	.	.	.
COc1ccc2c3c(cccc13)N(C)N=C2C	7.2	0.0	10.3	-0.7	3.4	70.0*	64.0*
COC(=O)CCSc1cc(NCCOC(C)=O)c([N+](=O)[O-])c2nonc12	5.2	-4.1	-10.6	-1.7	2.7	4.1	.
CN(C)C(=S)SCC(=O)NC(=O)NC(C)(C)C	2.1	3.5	-2.9	0.1	-2.0	1.5	.
COc1ccc(/C=C2/C(=O)N(c3ccccc3)N=C2C)cc1Br	3.7	-5.0	42.8*	0.6	4.1	58.4*	19.4
COc1ccc(CCn2c(N)c(C(=O)NCc3ccco3)c3nc4ccccc4nc32)cc1OC	9.3	-5.9	-15.8	-4.6	7.4	51.7*	0.4
Cc1cccc(N2C(=O)c3cccc4cccc(c34)C2=O)c1	6.1	7.9	-1.8	1.0	2.3	0.6	.
COc1cc(C2CC(c3cccs3)=NN2C(=O)CCl)ccc1OC(F)F (centres undefined)	-0.5	0.8	2.0	-2.1	-3.1	93.9*	96.5*
N#C/C(=C\c1cc(O)c(O)c(O)c1)C(N)=O	-8.3	-8.6	9.7	-4.0	1.7	58.8*	14.7
CCN(CC)c1ccc(N=Cc2cc(Br)ccc2O)cc1	-0.3	-2.0	13.5	-2.0	-0.4	74.3*	6.0
CCN(CC(=O)Nc1ccccc1OC)C(=O)CSCc1c(C)noc1C	-5.7	-0.4	1.6	-0.5	0.6	-2.5	.
Cn1c(=O)c2[nH]c(-c3ccccc3O)nc2n(C)c1=O	10.9	-5.1	-2.5	-1.0	4.9	38.0*	13.3
CCOC(=O)c1c(C)oc2c1C(=O)c1ccccc1C2=O	11.6	4.3	5.5	0.6	4.7	65.7*	64.1*
CC1=NN(C(N)=S)C(=O)C1N=Nc1cccc(Cl)c1C (centres undefined)	2.7	-3.2	-7.2	-0.2	7.4	5.1	.
O=C(CNC(=O)c1cccnc1)N=Nc1c(O)[nH]c2c(Br)cc(Br)cc12	0.9	1.6	-2.0	-2.4	2.2	85.0*	40.6*
O=C(CSc1c2c(nc3ccc(Cl)cc13)CCCC2)NCCCN1CCOCC1	-1.0	2.9	3.8	-2.1	-1.2	-8.9	.
Cc1ccc(S(=O)(=O)/N=C2/C=C(C3C(=O)CC(C)(C)CC3=O)C(=O)c3ccccc32)cc1	12.3	4.3	-1.5	-2.0	-1.9	61.0*	10.9
O=C(CSc1nc2ncc(Br)cc2[nH]1)Nc1ccc2c(c1)OCO2	3.4	-2.1	-2.9	-1.2	-1.6	45.4*	53.4*
CCOc1ccc(C(=O)Oc2cc(C)[nH]c(=O)c2[N+](=O)[O-])cc1	6.3	7.2	0.8	0.9	2.4	61.4*	2.2
COc1cc2cccc(OC)c(=O)c2c(O)c1OC	-0.7	-4.8	3.4	-2.2	-3.8	-0.2	.
CC(=O)Oc1ccc2oc(/C=C/N(C)C)c([N+](=O)[O-])c2c1	-4.0	3.1	-4.8	0.0	-1.1	-2.5	.
